# How the values were obtained:
# Test in all cases: DAPPL (digital affinity profiling via proximity ligation, sequencing); 10 mM Tris-HCl pH 7.5, 50 mM NaCl, 1 mM DTT, 4% glycerol, room temperature, 30 min; GST-TFs on glutathione beads, 16-mer random dsDNA library, 0.1% formaldehyde crosslink after washing; high values mean tight binding
# Settings in all cases: protein: recombinant; tags: N-terminal GST; dsDNA, one strand shown
# [1] = molecular target: T1, FLI1 (Homo sapiens, UniProt Q01543 1-452)
# T1 sequence: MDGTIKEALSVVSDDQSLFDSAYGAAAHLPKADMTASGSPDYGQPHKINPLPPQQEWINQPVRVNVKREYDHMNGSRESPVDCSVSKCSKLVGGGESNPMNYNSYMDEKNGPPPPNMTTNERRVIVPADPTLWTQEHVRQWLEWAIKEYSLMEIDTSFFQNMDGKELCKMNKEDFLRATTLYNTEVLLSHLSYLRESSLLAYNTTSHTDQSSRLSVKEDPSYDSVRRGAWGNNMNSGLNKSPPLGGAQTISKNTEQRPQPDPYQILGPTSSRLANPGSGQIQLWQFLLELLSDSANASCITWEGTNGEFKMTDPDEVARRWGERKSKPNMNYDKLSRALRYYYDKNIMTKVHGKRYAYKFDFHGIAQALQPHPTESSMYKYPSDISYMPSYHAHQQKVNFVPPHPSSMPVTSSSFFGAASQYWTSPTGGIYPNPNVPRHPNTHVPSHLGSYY
# Summary of the method: (§1)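 Pools were built from human transcription factors expressed in yeast as GST fusions, captured on glutathione beads and DNA-barcoded, along with a tag-only sample. Incubation with 200 nmole of a 16-mer random double-stranded DNA library lasted 30 min at room temperature in Tris/NaCl/DTT/glycerol buffer, and was followed by washing, 0.1% formaldehyde crosslinking, proximity ligation, PCR amplification and Illumina NextSeq500 sequencing. Binding signal is the quotient of each hexamer's read frequency for a factor and its frequency for the tag-only sample.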
# [2] = molecular target: T2, ELK1 (Homo sapiens, UniProt P19419 1-428)
# T2 sequence: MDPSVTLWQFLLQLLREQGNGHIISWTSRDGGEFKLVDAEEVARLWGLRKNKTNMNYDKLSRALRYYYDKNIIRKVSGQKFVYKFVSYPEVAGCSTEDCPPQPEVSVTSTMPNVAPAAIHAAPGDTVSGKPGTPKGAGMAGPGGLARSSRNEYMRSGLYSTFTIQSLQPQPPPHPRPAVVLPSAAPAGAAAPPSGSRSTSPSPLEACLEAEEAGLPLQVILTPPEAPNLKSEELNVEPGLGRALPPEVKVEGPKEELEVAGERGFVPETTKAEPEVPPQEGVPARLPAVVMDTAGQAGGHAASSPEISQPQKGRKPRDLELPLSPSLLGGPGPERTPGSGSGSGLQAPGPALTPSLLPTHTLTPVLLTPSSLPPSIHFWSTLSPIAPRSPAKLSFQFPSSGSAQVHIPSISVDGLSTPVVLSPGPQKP
# Summary of the method: as §1
# [3] = molecular target: T3, GABPA (Homo sapiens, UniProt Q06546 1-454)
# T3 sequence: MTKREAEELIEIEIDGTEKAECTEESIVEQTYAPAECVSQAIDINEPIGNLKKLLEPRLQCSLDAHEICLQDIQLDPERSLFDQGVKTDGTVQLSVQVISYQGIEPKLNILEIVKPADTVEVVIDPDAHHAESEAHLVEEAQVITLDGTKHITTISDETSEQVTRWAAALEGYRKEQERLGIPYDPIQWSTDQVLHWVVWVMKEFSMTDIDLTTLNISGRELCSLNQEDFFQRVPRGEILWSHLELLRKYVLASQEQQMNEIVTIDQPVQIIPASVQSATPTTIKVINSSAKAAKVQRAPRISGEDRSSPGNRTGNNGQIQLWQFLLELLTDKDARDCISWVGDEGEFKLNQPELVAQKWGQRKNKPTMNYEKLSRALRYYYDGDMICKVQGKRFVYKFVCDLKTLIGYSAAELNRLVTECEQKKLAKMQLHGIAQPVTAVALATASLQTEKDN
# Summary of the method: as §1
# [4] = molecular target: T4, ERG (Homo sapiens, UniProt P11308 1-479)
# T4 sequence: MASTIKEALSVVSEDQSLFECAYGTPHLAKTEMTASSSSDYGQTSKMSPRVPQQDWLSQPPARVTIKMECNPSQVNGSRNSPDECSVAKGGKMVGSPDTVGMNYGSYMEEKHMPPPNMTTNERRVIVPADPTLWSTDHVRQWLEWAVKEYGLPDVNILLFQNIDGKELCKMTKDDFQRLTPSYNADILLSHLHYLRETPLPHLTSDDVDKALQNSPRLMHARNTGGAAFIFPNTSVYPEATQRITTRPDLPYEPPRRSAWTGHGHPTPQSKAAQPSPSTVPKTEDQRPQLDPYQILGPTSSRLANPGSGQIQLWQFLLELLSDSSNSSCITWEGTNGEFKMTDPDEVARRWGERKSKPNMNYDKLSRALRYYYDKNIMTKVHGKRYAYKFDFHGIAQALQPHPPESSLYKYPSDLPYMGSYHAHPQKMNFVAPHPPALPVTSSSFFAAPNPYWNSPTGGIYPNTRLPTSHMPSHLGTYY
# Summary of the method: as §1
# [5] = molecular target: ELF1 (Homo sapiens, UniProt P32519 1-619)
# Sequence of ELF1 (P32519 whole entry): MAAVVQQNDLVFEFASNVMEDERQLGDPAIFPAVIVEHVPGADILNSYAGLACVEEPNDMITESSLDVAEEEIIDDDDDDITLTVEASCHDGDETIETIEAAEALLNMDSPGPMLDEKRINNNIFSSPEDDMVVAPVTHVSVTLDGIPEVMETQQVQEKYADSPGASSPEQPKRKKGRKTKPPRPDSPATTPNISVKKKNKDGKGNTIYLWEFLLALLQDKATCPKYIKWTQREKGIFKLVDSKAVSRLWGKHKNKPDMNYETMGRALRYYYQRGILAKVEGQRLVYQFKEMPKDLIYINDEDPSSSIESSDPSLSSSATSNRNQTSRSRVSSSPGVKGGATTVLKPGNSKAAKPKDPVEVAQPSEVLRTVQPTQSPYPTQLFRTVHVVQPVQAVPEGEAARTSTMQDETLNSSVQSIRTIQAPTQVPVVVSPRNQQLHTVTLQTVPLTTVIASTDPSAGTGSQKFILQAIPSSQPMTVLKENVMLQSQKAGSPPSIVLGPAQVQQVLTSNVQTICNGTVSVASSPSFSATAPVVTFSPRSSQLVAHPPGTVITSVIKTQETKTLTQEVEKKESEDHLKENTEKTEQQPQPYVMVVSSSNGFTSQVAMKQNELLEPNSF
# Summary of the method: as §1
# [6] = molecular target: T5, EHF (Homo sapiens, UniProt Q9NZC4 1-300)
# T5 sequence: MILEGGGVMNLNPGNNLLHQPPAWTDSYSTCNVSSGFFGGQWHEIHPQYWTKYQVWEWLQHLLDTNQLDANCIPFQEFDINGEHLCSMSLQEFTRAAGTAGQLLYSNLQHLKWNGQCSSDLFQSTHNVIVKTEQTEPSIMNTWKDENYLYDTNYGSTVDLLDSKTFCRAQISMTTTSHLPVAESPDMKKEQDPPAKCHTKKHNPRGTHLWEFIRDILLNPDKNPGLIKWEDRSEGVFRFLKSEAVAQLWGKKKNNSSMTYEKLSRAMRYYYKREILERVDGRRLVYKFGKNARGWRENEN
# Summary of the method: as §1
# [7] = molecular target: SPI1 (Homo sapiens, UniProt P17947 1-270)
# Summary of the method: as §1
# [8] = molecular target: SPIB (Homo sapiens, UniProt Q01892 1-262)
# Sequence of SPIB (Q01892 whole entry): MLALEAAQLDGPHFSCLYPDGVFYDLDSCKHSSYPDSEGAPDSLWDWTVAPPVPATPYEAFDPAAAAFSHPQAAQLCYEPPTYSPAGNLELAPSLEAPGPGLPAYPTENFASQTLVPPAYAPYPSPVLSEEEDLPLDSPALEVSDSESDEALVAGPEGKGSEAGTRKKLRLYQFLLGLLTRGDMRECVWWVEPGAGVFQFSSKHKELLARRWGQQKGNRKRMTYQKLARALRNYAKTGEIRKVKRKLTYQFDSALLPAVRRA
# Summary of the method: as §1
# [9] = molecular target: T6, ELK3 (Homo sapiens, UniProt P41970 1-407)
# T6 sequence: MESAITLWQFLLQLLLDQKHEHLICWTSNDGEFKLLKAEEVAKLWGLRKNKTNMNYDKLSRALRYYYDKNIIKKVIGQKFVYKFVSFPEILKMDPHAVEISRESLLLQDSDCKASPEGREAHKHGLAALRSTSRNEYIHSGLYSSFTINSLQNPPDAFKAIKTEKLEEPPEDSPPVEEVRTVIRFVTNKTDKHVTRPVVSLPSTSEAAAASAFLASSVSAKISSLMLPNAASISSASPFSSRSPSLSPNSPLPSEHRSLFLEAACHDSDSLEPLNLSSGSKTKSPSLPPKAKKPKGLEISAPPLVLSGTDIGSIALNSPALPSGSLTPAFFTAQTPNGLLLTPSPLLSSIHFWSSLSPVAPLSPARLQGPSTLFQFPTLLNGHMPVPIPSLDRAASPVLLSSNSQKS
# Summary of the method: as §1
sequence,measurement,setting,value
CTGATG,binding signal,[1],"1.75 fold enrichment (6-mer frequency, TF over GST control)"
same,binding signal,[2],"1.65 fold enrichment (6-mer frequency, TF over GST control)"
same,binding signal,[3],"1.7 fold enrichment (6-mer frequency, TF over GST control)"
same,binding signal,[4],"1.43 fold enrichment (6-mer frequency, TF over GST control)"
same,binding signal,[5],"1.6 fold enrichment (6-mer frequency, TF over GST control)"
same,binding signal,[6],"1.59 fold enrichment (6-mer frequency, TF over GST control)"
same,binding signal,[7],"1.63 fold enrichment (6-mer frequency, TF over GST control)"
same,binding signal,[8],"1.7 fold enrichment (6-mer frequency, TF over GST control)"
same,binding signal,[9],"1.5 fold enrichment (6-mer frequency, TF over GST control)"
